Assay results published in PubChem BioAssay AID1508600 (Functional Genomics Laboratory (NCATS/FGL), 2020).
In all, about 53,000 sequences went through this assay and about 3,700 (7%) were called active. This excerpt belongs to a sample that is enriched for actives. A number with no mark means an inactive call.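 How the source made its calls: active means gene knockdowns whose robust z-score for IL-1 alpha signal is at least 2 or at most -2, so actives lie on both sides; inactive means the rest.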

Assay: Components of the Cytosolic LPS Sensing Pathway: Gene Identification via Genome-wide siRNA Screen;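 further: robust z of the log signal after scaling to non-targeting control siRNA wells of the plate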
Settings: RAW264.7 macrophages, IL-1a HTRF, actives lie on both sides, screened at 100 nM (by protocol), cells primed 5 h with Pam3CSK4 first
In short: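 Mouse macrophage line RAW264.7 is transfected with siRNA (100 nM final), grown 48h, primed with TLR ligand Pam3CSK4 5 h and given intracellular LipidA 24 h. IL-1a in supernatant is read by HTRF and viability by luminescence.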

Sequence | z-score
GGUGUCUCUGAUGAAUCACTT against Syt15 | 1.21
GGGUGUGACGAUUCUCACCTT against Olfr800 | 0.705
GCUUCUAGCCUGUAUUGCCTT against Rps8 | 0.31
GGAUGAUGACGACAUUGAUTT against Eef1b2 | 0.292
CCUGGAUGCAUGGUUAUUATT against Cyp2ab1 | 2.69 (active)
GCUCCUCCAUCAGUUAGAUTT against Ube2v2 | -1.06
GCUUUGAAAUCUGAAUCAGTT against Terf2 | 2.06 (active)
GGAAUGUUUGGUGCUAUGATT against Flvcr2 | 3.4 (active)
GCUACAGCUUCAAUUAAAUTT against Birc6 | 0.135
GGGCCUGAUCUACCUGUUUTT against Slc6a18 | 0.255
GGCCAUCAGUAUCAGCAAATT against Hip1r | 0.547
CGAGAGCAUUAAUUACUUCTT against Sulf1 | 0.621
GGCAUUGAACAAGAAAGAATT against Mef2c | -0.94
GGAUUCACUAGCAUUGUAGTT against Guca1b | -0.725
GCCUGGAUUAUAGGAUCACTT against Tmem208 | -1.45
GGGAAAAACUCUGUGUGUATT against Coasy | -0.25
CGAACUUCAAGACUGUGAUTT against Cep95 | -0.248
GGUCCUAUGGAUUAAUGCUTT against Ccn4 | 3.46 (active)
GCAUGAAGUUGCACAUCCCTT against Cox8b | -0.42
CCUUAUGUCCCUAAGGCUATT against Mbd3 | -0.109
GGAUUUUGUUCUUCAUCCATT against Nedd4 | -0.142
GGUUAUGAUGGGACUUCUCTT against Tmem37 | -1.34
GCAAGAUUUAUCCCAGUCGTT against Rnf2 | -1.83
CCACAAGUUCCACACUCCATT against Olfr1163 | 0.42
CUCUAUCUCAUUGCAGUCCTT against Olfr671 | -0.0809
GCUGGUGUCUUAUGGCCUATT against 9130008F23Rik | -2.02 (active)
GGCUUACCUACAACAAGUUTT against Ccnt1 | -2.07 (active)
GGUGAACGAUGUCAAUAAGTT against Pdxk | -0.318
GGAGAGAAAGAACUGGAAATT against Fam78a | 0.357
GGCCUAUGUCAGCACUUUATT against Eif3f | -0.113
